Compound activity: PubChem BioAssay, several laboratories
Hits are enriched below; roughly 3.8% of the tested compounds scored in any of these assays.
Ecoli rRNA inh = reduced GFP signal of wild-type E. coli, primary screen, bacterial rRNA inhibitor project, GFP/RFP fluorescence, OD600, single point; E. coli WT GFP vs humanized-ribosome RFP mutants, 24 h; hits give low values; DMSO median 0, no signal -100; GFP signal change (wild-type ribosome), % (concentration not given with the values); hit rate 1.6% among 350,000; AID 720706, 2013;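 active = significant combined selectivity score with lowered wild-type GFP, culture density cut under 30%, mutant RFP and density less affected; inactive = any of these conditions unmet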
ADAM17 inh = ADAM17 inhibitors, primary screen, biochemical, QFRET. recombinant ADAM17, EDANS/DABCYL FRET peptide cleavage. hit rate 0.83% among 370,000. inhibition, % at 6.95 µM;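 active = inhibition above the mean of compounds lying between control limits plus 3 SD, set per campaign, cut at about 8.5% in these data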;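 note: 0% = DMSO-only wells as the low control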
proKLK7 act = proKLK7 zymogen activators, primary screen, biochemical, fluorescence intensity; purified proKLK7, EDANS-DABCYL substrate fluorescence; 100% is mature enzyme control, 0% vehicle; activation, % at 7 µM; hit rate 0.9% among 370,000;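 active = activation above the mean of all tested compounds plus 3 SD, computed per campaign excluding outliers beyond control limits, cut at about 13% in these data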
ADAM10 inh = human ADAM10 inhibitors, primary screen, biochemical, QFRET, HTS; recombinant ADAM10, EDANS/DABCYL FRET peptide cleavage, 3 h; inhibition, % at 7 µM; hit rate 0.62% among 370,000; AID 720582, 2013;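 active = inhibition above a per-campaign cutoff equal to the mean of compounds falling between control-based bounds plus 3 SD, cut at about 20% in these data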;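 note: 0% = DMSO wells while the 100% control is not disclosed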
Target sequence (O14672 214-748 limits assumed): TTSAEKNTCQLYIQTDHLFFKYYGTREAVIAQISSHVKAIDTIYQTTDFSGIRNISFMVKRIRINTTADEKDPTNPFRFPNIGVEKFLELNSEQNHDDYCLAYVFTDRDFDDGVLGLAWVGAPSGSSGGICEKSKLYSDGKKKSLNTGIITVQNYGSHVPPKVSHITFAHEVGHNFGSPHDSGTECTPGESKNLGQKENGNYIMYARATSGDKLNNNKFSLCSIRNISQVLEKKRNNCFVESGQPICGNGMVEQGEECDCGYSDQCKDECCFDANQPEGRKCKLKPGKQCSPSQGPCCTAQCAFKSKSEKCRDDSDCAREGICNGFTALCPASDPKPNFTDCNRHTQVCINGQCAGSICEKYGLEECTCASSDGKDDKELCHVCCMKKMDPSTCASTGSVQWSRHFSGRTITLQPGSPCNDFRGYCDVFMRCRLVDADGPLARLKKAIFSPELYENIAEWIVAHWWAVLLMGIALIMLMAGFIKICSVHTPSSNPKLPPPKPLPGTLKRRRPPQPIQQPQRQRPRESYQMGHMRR
FGF22 binding = binders of human FGF22 protein, primary screen, FGF22 synaptogenesis inhibitor project, biophysical, thermal shift, single point; Fibroblast growth factor 22 (Homo sapiens), Q9HCT0; recombinant FGF22 thermal shift, SYPRO orange fluorescence; percent of sucrose octasulfate shift, DMSO zero; activity (Tm shift, normalised), % at 9.99 µM; hit rate 1.5% among 340,000;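 active = mean Tm shift, scaled 0 neutral to 100 positive control, at about 1.3% or above, every replicate too, limit read from the data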
An asterisk follows results filed as active; i = inactive; x = no result shown.

SMILES	Ecoli rRNA inh	ADAM17 inh	proKLK7 act	ADAM10 inh	FGF22 binding
COc1ccccc1N=C1SC(C(=O)Nc2cccc(Cl)c2Cl)C(N)=C1C(N)=O (stereo unspecified)	-12	-5	0	1	0
COc1ccc(C(=O)Nc2ccc(NC(C)=O)cc2)cc1S(=O)(=O)N1CCCC1	-33*	0	0	-20	0
C[C@@H]1CN([C@@H](C)CO)C(=O)c2cc(N(C)C)ccc2O[C@@H](C)CCCCO[C@H]1CN(C)Cc1ccc(C(F)(F)F)cc1	-5	x	x	x	0
CC(=O)N(C)C[C@H]1[C@@H](c2ccc(-c3cccc(C#N)c3)cc2)[C@@H](CO)N1C(C)=O	-4	x	x	x	x
CCCNC(=O)Nc1ccc2c(c1)C(=O)N(C)C[C@H](OC)[C@@H](C)CN(C(C)=O)[C@H](C)CO2	5	x	x	x	0
Cc1nc2ccc(C(=O)OCc3nnc(-c4ccccc4)o3)cc2nc1C	-17	0	0	-5	0
COc1cc(C(=O)Nc2nnc(SC)s2)c([N+](=O)[O-])cc1OC	16	0	0	-7	44*
O=C(COc1ccc(Cl)cc1)NCc1nnc(SCC(=O)N2CCCC2)o1	9	0	1	-1	43*
COc1ccc2c(c1)OC[C@H]1[C@H]2N2C(=O)c3ccc(C)cc3NC(=O)[C@@]2(C)[C@H]1c1ccccc1	x	9.6*	-1	16	x
O=[N+]([O-])c1ccccc1NCc1c(O)ccc2ccccc12	-22*	-13	0	-40	0
Cc1noc(C)c1NC(=O)Nc1ccc2c(c1)CC(=O)N([C@@H](C)CO)C[C@H](C)[C@@H](CN(C)C(=O)Nc1ccccc1)O2	2	x	x	x	0
COC(=O)C1=C(C)N(C)C(=S)NC1c1ccc(Cl)cc1 (stereo unspecified)	-10	0	0	5	44*
Cc1oc(-c2cc(F)ccc2F)nc1CN1CCN(C)C(=O)[C@@H]1C	14	-1	0	2	43*
Cc1cc2oc(C(=O)N3CCN(CCc4ccccn4)CC3)c(C)c2cc1C	-28*	-6	0	4	0
Nc1nc(N)c(Cc2ccc(Cl)cc2Cl)c(N)n1	-29*	-1	-1	-6	0
COC(=O)[C@]1(C)N[C@H](CN(C)C(C)=O)[C@@H]2C(=O)N(Cc3ccccc3)C(=O)[C@@H]21	4	3	0	1	44*
Cc1cc(C(=O)COC(=O)C23CC4CC(CC(O)(C4)C2)C3)c(C)n1-c1c(C)n(C)n(-c2ccccc2)c1=O	-2	-3	0	3	0
Nc1ncccc1OCc1ccc(Cl)c(Cl)c1	-21*	0	0	-1	0
CNc1nnc(-c2ccc(N(C)C)cc2)s1	x	i	40*	i	x
CCOC(=O)[C@]12CCCC=C1N(Cc1cccc3ccccc13)C(=O)[C@H](CC(=O)NCc1ccccc1)C2	x	8	0	18	0
COc1cccc(C(=O)Nc2ccc3c(c2)C(=O)N(C)[C@@H]2CC[C@H](CC(=O)NCC(F)(F)F)O[C@@H]2CO3)c1	-1	x	x	x	0
OC(CNc1nc(C(F)(F)F)nc2ccccc12)c1ccccc1 (stereo unspecified)	-49	2	0	9	0
O=C(NNC(=O)c1cccc2ccccc12)c1cccc(Br)c1	-22*	2	0	-2	0
C[C@@H]1CN([C@H](C)CO)C(=O)c2cc(NC(=O)Nc3ccccc3)ccc2O[C@H]1CN(C)C(=O)NC1CCCCC1	2	x	x	x	0
CCCOc1ccc(C(=O)NNC(=S)NC(=O)c2ccco2)cc1	-48*	-1	0	2	0
SMILES	Ecoli rRNA inh	ADAM17 inh	proKLK7 act	ADAM10 inh	FGF22 binding
CCCc1nn2c(-c3ccccc3)nnc2o1	-5	-1	0	5	43*
COc1cc(/C=C2/C(=N)N3C(=NC2=O)SN=C3S(=O)(=O)C(C)C)ccc1OC(=O)c1ccco1	8	-11	0	-33	1.4*
C[C@@H]1CCCCO[C@@H](CN(C)C(=O)Nc2ccc3c(c2)OCO3)[C@@H](C)CN([C@@H](C)CO)C(=O)c2cc(NC(=O)c3ccccc3)ccc2O1	5	x	x	x	0
Cc1cc(C(=O)N/N=C/c2ccc(-c3ccc([N+](=O)[O-])cc3Cl)o2)n[nH]1	-32*	-3	0	0	0
COCn1cnc(-c2ccccc2)c1-c1ccccc1	-28*	-4	0	1	0
COc1cc(SC)ccc1C(=O)Nc1nccs1	-25*	-1	0	4	0
CN(C)CCCOc1ccc(-c2cccc3nncn23)cn1	9	-24	2	-75	43*
CCc1nnc(NC(=O)CSc2nc3[nH]ncc3c(=O)[nH]2)s1	x	-3	0	-7	44*
Cc1ccc(-n2c(C)nnc2SCC(=O)NNC(=O)c2ccco2)cc1	11	-1	-1	1	44*
O=C(C[C@H]1CC[C@@H]2[C@H](COC[C@@H](O)CN2S(=O)(=O)c2cccc(Cl)c2)O1)Nc1ccc(-c2ccccc2)cc1	0	x	x	x	1.3*
FC(F)(F)c1cnc(NNC(=S)Nc2ccccc2Cl)c(Cl)c1	x	6	0	17	x
COc1ccccc1S(=O)(=O)N[C@H]1CC[C@@H](CC(=O)N2CCN(C)CC2)O[C@H]1CO	2	x	x	x	0
Cc1cc(C)nc(N/N=C/c2ccccc2)n1	16	x	x	x	0
CCc1ccc(NC(=S)N(Cc2ccccc2)Cc2ccccn2)cc1	-10	0	0	1	44*
CNC[C@H]1OCCCC[C@@H](C)Oc2ccc(NC(=O)Nc3ccc(F)cc3)cc2C(=O)N([C@H](C)CO)C[C@@H]1C	3	x	x	x	x
Cc1c(C(=O)NC2CCN(Cc3ccccc3)C2)oc2ccc(Br)cc12 (stereo unspecified)	-65	-2	0	1	0
Cc1cccc(NC(=O)COc2ccc(/C=C\c3[nH]c(=O)[nH]c(=O)c3[N+](=O)[O-])cc2)c1	18	2	-1	2	44*
C[C@@H]1CN([C@H](C)CO)C(=O)c2cc(NC(=O)Nc3ccc4c(c3)OCO4)ccc2O[C@H]1CN(C)C(=O)Nc1ccc(F)cc1	-3	x	x	x	0
CCc1ccc(/C=C2/SC(=S)N(CCC(=O)NCCCN3CCOCC3)C2=O)cc1	-2	-2	0	7	0
CC(C)CC#Cc1ccc2c(c1)O[C@@H](CN(C)Cc1ccccn1)[C@H](C)CN([C@H](C)CO)S2(=O)=O	-23*	x	x	x	0
